Experimental data reported in PubChem BioAssay (NCI).
The panel holds about 83,000 compounds, 20% with a hit somewhere; the sample as a whole holds those more often.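 Assay: single dose, 48 h. Readout: percent growth (0 = no net growth; negative = cell death). Active: <10.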 Unmarked numbers belong to inactive results. Activity calls are given as the source filed them.

Columns and labels:
Test in all cases: NCI-60 one-dose screen, 48 h (100 = growth as untreated, 0 = no growth, -100 = all killed)
Conditions in all cases: 10 µM unless noted
[1] = test system: NCI-H23 lung
[2] = test system: NCI-H226 lung
[3] = test system: HOP-62 NSCLC
[4] = test system: NCI-H460 lung
[5] = test system: HOP-92 NSCLC
[6] = test system: NCI-H522 lung
[7] = test system: A549/ATCC NSCLC
[8] = test system: 786-0 renal
[9] = test system: COLO 205 colon
[10] = test system: DU-145 prostate
[11] = test system: K-562 leukemia
[12] = test system: MALME-3M melanoma
[13] = test system: MDA-MB-231 breast
[14] = test system: RXF 393 renal
[15] = test system: SF-268 CNS
[16] = test system: SF-295 CNS
[17] = test system: SF-539 CNS
[18] = test system: UACC-257 melanoma
[19] = test system: M14 melanoma
[20] = test system: NCI-H322M lung

| Structure (SMILES) | growth [1] | growth [2] | growth [3] | growth [4] | growth [5] | growth [6] | growth [7] | growth [8] | growth [9] | growth [10] | growth [11] | growth [12] | growth [13] | growth [14] | growth [15] | growth [16] | growth [17] | growth [18] | growth [19] | growth [20] |
| --- | --- | --- | --- | --- | --- | --- | --- | --- | --- | --- | --- | --- | --- | --- | --- | --- | --- | --- | --- | --- |
| CC(=O)c1c2c(c3ccc4c5ccccc5ccc4n13)C(=O)c1ccccc1C2=O | 68.4% | 54.8% | 70.7% | 28% | 94.9% | 91.9% | 84.1% | 78.5% | 99.8% | 102% | 103% | -49.5% (active) | 77.3% | 59.6% | 98% | 92.5% | 77.6% | 97.5% | 65.7% | – |
| O=C(c1ccc(Cl)cc1)C1[C@H](c2ccccc2Cl)[C@@H](c2ccccc2)NC12C(=O)Nc1ccc(Br)cc12 (stereo partly specified) | -80.5% (active) | -89.1% (active) | -88% (active) | -78.8% (active) | -84.3% (active) | -73.4% (active) | -41.7% (active) | -67% (active) | -83.3% (active) | -34.7% (active) | -43.2% (active) | -64.2% (active) | -95.4% (active) | -93.5% (active) | -45.1% (active) | -88.1% (active) | -85.2% (active) | -30.7% (active) | -88.5% (active) | – |
| Cc1ccc2nc(COc3ccc(C(=O)NNC(=O)Nc4ccc(Cl)c(C(F)(F)F)c4)cc3)[nH]c2c1 | – | 54.2% | 6.46% (active) | 32.8% | -22.6% (active) | 41% | 17.1% | 50.1% | 84.1% | 59.3% | 20.8% | -48.5% (active) | 3.89% (active) | 50.2% | 40.1% | 63% | -10.6% (active) | -17.4% (active) | 27.7% | – |
| Cc1ccc(Cl)cc1NC(=O)N/C(N)=N/c1nc2ccccc2s1 | – | 0.832% (active) | -11.7% (active) | -8.76% (active) | -23% (active) | -61.9% (active) | -36.9% (active) | -2.48% (active) | -91.1% (active) | -35% (active) | 4.45% (active) | 15.6% | -42.7% (active) | -28.5% (active) | 15.4% | -49.6% (active) | -51.2% (active) | 44.8% | -17.1% (active) | 18.6% |
| COc1c(B(O)O)cc(F)cc1-c1nc2ccc3[nH]ncc3c2c2c1COCC2 | – | 50.8% | 49.5% | 64.9% | 18.1% | 14.5% | 92.5% | 46.1% | 38.1% | 73.5% | 63.7% | 126% | 33.4% | -5.84% (active) | 44.9% | 77.2% | 21.7% | 97.5% | 114% | 78.4% |
| O=C(c1cc2cc(OCCCN3CCC3)ccc2[nH]1)N1C[C@@H](CCl)c2c1cc(OCc1ccccc1)c1ccccc21 | – | -4.57% (active) | -44% (active) | -60.1% (active) | -18.7% (active) | -70.1% (active) | -18.5% (active) | -86.1% (active) | -84.5% (active) | -29.5% (active) | 0.535% (active) | -73.9% (active) | -41.4% (active) | -80.8% (active) | 0.226% (active) | -4.45% (active) | -79.8% (active) | -23.1% (active) | -79.3% (active) | -23.5% (active) |
| COc1ccc(N=Nc2c(N)nn3c(-c4ccc(OC)c(OC)c4)ccnc23)cc1 | – | 94.8% | 21.5% | – | 67.6% | 78.7% | 74% | 76.2% | 103% | 79.2% | 80.2% | 78.4% | 81.1% | 65.2% | 87.2% | 65.6% | 20.6% | 99.3% | 62.5% | 88.5% |
| O=C(/C=C1\C(=O)N(Cc2ccccc2)c2ccccc21)c1cc2ccccc2oc1=O | – | 74.2% | 102% | 103% | 87.9% | 35.4% | 104% | 100% | 28.6% | 104% | 1.52% (active) | 68.9% | 81% | 86.1% | 95.6% | 104% | 98.9% | 107% | 85.1% | 93.9% |
| CC(C)(C)OC(=O)N1C/C(=C\c2ccc(F)cc2)C(=O)/C(=C/c2ccc(F)cc2)C1 | – | -43.8% (active) | 14.6% | – | -30.5% (active) | -89% (active) | 35.3% | -74.8% (active) | -47.2% (active) | 9.97% (active) | 9.9% (active) | -75.5% (active) | -54.4% (active) | -88.1% (active) | -46.1% (active) | -75.1% (active) | -98.3% (active) | -42.1% (active) | -71.5% (active) | 29.6% |
| COc1cccc2nc(Nc3cccc(NC(=O)c4ccc(CN5CCN(C)CC5)c(C(F)(F)F)c4)c3)ccc12 | – | -93.4% (active) | -78.5% (active) | -77.1% (active) | -66.7% (active) | -87% (active) | -70.5% (active) | -81.7% (active) | -73.7% (active) | -83.5% (active) | 2.54% (active) | -96.4% (active) | -97.9% (active) | -98.5% (active) | -54.4% (active) | -95.1% (active) | -100% (active) | -83.1% (active) | -85.2% (active) | -100% (active) |
| COC(=O)c1cc(C(=O)C(Br)Br)n2c1ccc1c3ccccc3ccc12 | – | 64.2% | 56.7% | 18.4% | 54.3% | 60.2% | 40.8% | 64.6% | 55.3% | 52.2% | 52.3% | 65.6% | 67.7% | 141% | 68% | 54% | 54.9% | 80.1% | 75.1% | 89.4% |
| O=C1NC(=NC23CC4CC(CC(C4)C2)C3)N/C1=C\c1ccc2ncccc2c1 | – | -38.5% (active) | -64.4% (active) | -68.8% (active) | -11.7% (active) | -37% (active) | -46.3% (active) | -51% (active) | 19.5% | 3.46% (active) | 11% | 2.17% (active) | -14% (active) | -4.92% (active) | 35.2% | -29.6% (active) | 2.08% (active) | 50.6% | 45.9% | 22.6% |
| Cc1ccc2nc(SCc3ccccc3F)n(-c3ccccc3)c(=O)c2c1 | – | 96.7% | 95% | 105% | 82.1% | 87.8% | 85.8% | 94.9% | 116% | 108% | 83.8% | 118% | 76.1% | 104% | 113% | 89.5% | 99.5% | 106% | 95.3% | 97.1% |
| O=C(CSc1nnc(-c2ccc(-c3nc4ccccc4[nH]3)cc2)o1)Nc1ccc(Br)cc1 | – | 74.4% | 3.07% (active) | -55.2% (active) | 9.82% (active) | 12.8% | 0.989% (active) | -40.9% (active) | 51.7% | 13.8% | 11% | 31.9% | -29.1% (active) | -62% (active) | 48.7% | 53.8% | -89.8% (active) | 61.9% | -0.614% (active) | 36.8% |
| COc1c2c(cc3c1C(CCc1ccccc1)N(C)CC3)OCO2 (stereo unspecified) | – | -1.8% (active) | 36.6% | 1.55% (active) | 1.44% (active) | 11.4% | 21.4% | 12.6% | -56.5% (active) | 23.2% | 6.06% (active) | -65.8% (active) | -11.7% (active) | -12.1% (active) | 23.2% | -70.1% (active) | -40.2% (active) | 16.6% | -26.4% (active) | 28.7% |
| O=C(N/N=C/c1ccoc1)c1[nH]c2ccc(Br)cc2c1-c1ccccc1 | – | -66.2% (active) | -70.6% (active) | -83.2% (active) | -62.4% (active) | -82.2% (active) | -60.4% (active) | -76.5% (active) | -68.9% (active) | -48.3% (active) | 3.56% (active) | -84.7% (active) | -85.6% (active) | -86.3% (active) | -56.8% (active) | -97.9% (active) | -97.6% (active) | -78.1% (active) | -84.6% (active) | -86.4% (active) |
